Reference: PubChem BioAssay (Tox21)
Inconclusive results are not listed. The source made the active and inactive calls. Unless noted, calls come from the whole dose curve; as a rule, active = well fitted curve in the direction sought with a large enough effect in the repeat runs; inconclusive = weak or mixed curves; inactive = no such curve, though single readings can be large; an effect the other way counts as inactive or inconclusive.

What was measured:
[1] = qHTS assay to identify small molecule agonists of the peroxisome proliferator-activated receptor delta (PPARd) signaling pathway - cell viability counter screen (AID 743211); note: nearly all actives have a fitted effect of over 55% in size
Summary of the method: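 Viability was measured as CellTiter-Glo luminescence (30 min, room temperature) in the same wells as the beta-lactamase readout. GeneBLAzer PPARd UAS-bla HEK293H cells received compound after 5 h plating and were incubated 17 h at 37 C.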

[2] = biological target: Peroxisome proliferator-activated receptor delta (Homo sapiens) (UniProt Q03181); assay: qHTS assay to identify small molecule agonists of the peroxisome proliferator-activated receptor delta (PPARd) signaling pathway (AID 743212; calls by dose curve)
Chain of Peroxisome proliferator-activated receptor delta (Homo sapiens) (Q03181 whole entry, looked up): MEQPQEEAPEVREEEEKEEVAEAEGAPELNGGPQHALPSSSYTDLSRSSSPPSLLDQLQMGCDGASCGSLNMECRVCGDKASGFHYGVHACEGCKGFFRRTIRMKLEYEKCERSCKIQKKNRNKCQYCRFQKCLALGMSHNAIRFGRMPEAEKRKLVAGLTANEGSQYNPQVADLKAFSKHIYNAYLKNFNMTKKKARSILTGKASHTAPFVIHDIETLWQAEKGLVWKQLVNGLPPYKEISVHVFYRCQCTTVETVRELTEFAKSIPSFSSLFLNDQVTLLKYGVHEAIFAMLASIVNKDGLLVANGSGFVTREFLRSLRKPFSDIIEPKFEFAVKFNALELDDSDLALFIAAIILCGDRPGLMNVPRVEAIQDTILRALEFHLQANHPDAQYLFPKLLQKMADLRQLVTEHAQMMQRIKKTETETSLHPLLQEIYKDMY
Summary of the method: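 HEK293H PPARd-bla cells; 5 h preincubation 37 C/5% CO2; compound (DMSO) 37 C; LiveBLAzer B/G FRET substrate 2 h RT; fluorescence intensity.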

[3] = qHTS assay to identify small molecule antagonists of the peroxisome proliferator-activated receptor delta (PPARd) signaling pathway - cell viability counter screen (AID 743213); note: nearly all actives have a fitted effect of over 50% in size
Summary of the method: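 Cytotoxicity counter screen: CellTiter-Glo luminescence read 30 min after addition, in the same wells as the reporter assay. There, PPARd UAS-bla HEK293H cells (3000/well) were treated 17 h at 37 C with compound and 300 nM L165041.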

[4] = biological target: Bile acid receptor (Homo sapiens) (UniProt Q96RI1); assay: qHTS assay to identify small molecule antagonists of the farnesoid-X-receptor (FXR) signaling pathway (AID 743217; active = well fitted inhibition curve with a large enough effect in the signal ratio in the repeat runs, not every such curve was filed as active; the % refers to the signal ratio)
Chain of Bile acid receptor (Homo sapiens) (Q96RI1 whole entry, looked up): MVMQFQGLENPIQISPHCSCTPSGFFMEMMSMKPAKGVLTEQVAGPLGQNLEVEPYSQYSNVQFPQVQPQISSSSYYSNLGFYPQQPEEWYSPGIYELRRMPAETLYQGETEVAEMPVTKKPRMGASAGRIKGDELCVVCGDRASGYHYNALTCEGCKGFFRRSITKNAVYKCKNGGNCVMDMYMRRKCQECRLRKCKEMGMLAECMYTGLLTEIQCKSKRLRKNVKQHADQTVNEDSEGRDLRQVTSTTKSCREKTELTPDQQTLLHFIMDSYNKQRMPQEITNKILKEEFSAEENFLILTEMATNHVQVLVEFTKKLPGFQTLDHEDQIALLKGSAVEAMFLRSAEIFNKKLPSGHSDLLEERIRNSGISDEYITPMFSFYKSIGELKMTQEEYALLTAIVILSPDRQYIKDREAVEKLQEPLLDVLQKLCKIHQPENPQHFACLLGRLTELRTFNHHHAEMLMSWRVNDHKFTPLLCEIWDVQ
Summary of the method: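 Antagonist mode against 50 uM (final) chenodeoxycholic acid stimulation in FXR-bla HEK 293T cells, 16 h at 37 °C. Inhibition detected as reduced beta-lactamase activity via LiveBLAzer B/G FRET fluorescence after 2 h at room temperature.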

[5] = qHTS assay to identify small molecule agonists of the farnesoid-X-receptor (FXR) signaling pathway - cell viability counter screen (AID 743218); note: nearly all actives have a fitted effect of over 45% in size
Summary of the method: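 Cytotoxicity counter-screen run in parallel, same wells: FXR-UAS-bla HEK 293T cells dosed 16 h at 37 C, viability read by CellTiter-Glo luminescence after 30 min at room temperature.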

[6] = biological target: Bile acid receptor (Homo sapiens) (UniProt Q96RI1); assay: qHTS assay to identify small molecule agonists of the farnesoid-X-receptor (FXR) signaling pathway (AID 743220; active = well fitted activation curve with a large enough effect in the signal ratio in the repeat runs, not every such curve was filed as active; the % refers to the signal ratio)
Summary of the method: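 Beta-lactamase reporter under UAS control in GeneBLAzer FXR HEK 293T cells (5000/well) measured with LiveBLAzer FRET substrate after 2 h at room temperature. Compound exposure lasted 16 h at 37C.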

[7] = qHTS assay to identify small molecule antagonists of the farnesoid-X-receptor (FXR) signaling pathway - cell viability counter screen (AID 743221; active = well fitted cell-killing curve with a large enough effect in the repeat runs, not every such curve was filed as active; note: nearly all actives have a fitted effect of over 50% in size)
Summary of the method: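 Cytotoxicity counter screen run in the FXR-bla reporter wells: HEK 293T cells exposed to compound with 50 uM (final) chenodeoxycholic acid for 16 h, 37 C, then viability measured by CellTiter-Glo luminescence after 30 min, room temperature.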

[8] = qHTS assay to identify small molecule agonists of the vitamin D receptor (VDR) signaling pathway - cell viability counter screen (AID 743224); note: series mostly up to about 63 µM; nearly all actives have a fitted effect of over 50% in size
Summary of the method: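 Viability is measured in the same wells as the VDR-bla reporter assay: after 16 h compound treatment and 2 h substrate loading, CellTiter-Glo is added and luminescence read 30 min later.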

[9] = qHTS assay to identify small molecule agonists of the NFkB signaling pathway - cell viability counter screen (AID 1159515; calls by dose curve; note: series mostly up to about 61 µM; nearly all actives have a fitted effect of over 55% in size)
Summary of the method: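 Multiplexed viability readout: after the 5 hr compound exposure and 1.5 hr FRET substrate step, CellTiter-Glo reagent went into the same NFkB-bla ME-180 wells; ATP luminescence was measured after 30 min at room temperature.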

[10] = qHTS assay to identify small molecule agonists of the endoplasmic reticulum stress response signaling pathway (AID 1159516; active = well fitted activation curve with a large enough effect in the signal ratio in the repeat runs, not every such curve was filed as active; the % refers to the signal ratio)
Summary of the method: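 Tox21 10K library screened in quantitative HTS format on ESRE-bla HeLa cells, a beta-lactamase reporter under ER stress response element control; 5 hr treatment, FRET read.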

[11] = qHTS assay to identify small molecule agonists of the endoplasmic reticulum stress response signaling pathway - cell viability counter screen (AID 1159517; calls by dose curve; note: series mostly up to about 61 µM; nearly all actives have a fitted effect of over 50% in size)
Summary of the method: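 HeLa cells carrying an ESRE-driven beta-lactamase reporter receive compound for 5 hr at 37 C. Cell viability is then gauged with CellTiter-Glo by luminescence, 30 min at room temperature.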

[12] = qHTS assay to identify small molecule antagonists of the retinoid-related orphan receptor gamma (ROR-gamma) signaling pathway - cell viability counter screen (AID 1159520); note: nearly all actives have a fitted effect of over 50% in size
Summary of the method: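 Cytotoxicity was read from cellular ATP (CellTiter-Glo luminescence) after 16 hr at 37 C with 1 uM doxycycline induction. The inducer was added 2 hr after compound transfer to Tet-on ROR gamma CHO cells.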

[13] = biological target: Nuclear receptor ROR-gamma (Homo sapiens) (UniProt P51449); assay: qHTS assay to identify small molecule antagonists of the retinoid-related orphan receptor gamma (ROR-gamma) signaling pathway (AID 1159521)
Summary of the method: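 Antagonist read-out: drop in luminescence (ONE-Glo) from an RORE-LUC reporter in CHO cells with doxycycline-inducible ROR-gamma; 2 hr compound pretreatment, 1 uM doxycycline, 16 hr incubation at 37 C.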

[14] = qHTS assay to identify small molecule agonists of the AP-1 signaling pathway - cell viability counter screen (AID 1159525; calls by dose curve; note: nearly all actives have a fitted effect of over 55% in size)
Summary of the method: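 Luminescent ATP readout (Cell Titer Glo, 30 min RT), normalised to DMSO and tetra n-octyl ammonium bromide controls. Cells were ME-180 AP-1-bla in 0.5% dialyzed FBS Opti-MEM, with a 5 h, 37 °C compound exposure.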

[15] = qHTS assay to identify small molecule agonists of the AP-1 signaling pathway (AID 1159526; calls by dose curve)
[16] = biological target: Vitamin D3 receptor (Homo sapiens) (UniProt P11473); assay: qHTS assay to identify small molecule agonists of the vitamin D receptor (VDR) signaling pathway (AID 743222; calls by dose curve)
Chain of Vitamin D3 receptor (Homo sapiens) (P11473 whole entry, looked up): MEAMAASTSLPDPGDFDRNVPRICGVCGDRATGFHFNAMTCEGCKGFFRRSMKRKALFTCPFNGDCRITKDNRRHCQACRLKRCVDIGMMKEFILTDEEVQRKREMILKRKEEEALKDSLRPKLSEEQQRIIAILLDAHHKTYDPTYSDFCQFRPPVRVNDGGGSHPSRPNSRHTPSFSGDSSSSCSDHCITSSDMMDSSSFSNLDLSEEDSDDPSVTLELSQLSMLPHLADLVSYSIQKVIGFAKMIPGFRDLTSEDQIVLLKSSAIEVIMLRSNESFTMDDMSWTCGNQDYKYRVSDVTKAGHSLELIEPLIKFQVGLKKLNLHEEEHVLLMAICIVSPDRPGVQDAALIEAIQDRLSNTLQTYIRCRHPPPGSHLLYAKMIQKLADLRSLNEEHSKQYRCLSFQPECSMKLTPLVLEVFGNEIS
Summary of the method: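 Quantitative HTS agonist-mode screen: compounds in DMSO were pin-transferred onto VDR-bla cells and incubated 16 h at 37C, 5% CO2. Reporter activity was detected with LiveBLAzer B/G FRET substrate after 2 h at room temperature.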

[17] = biological target: Vitamin D3 receptor (Homo sapiens) (UniProt P11473); assay: qHTS assay to identify small molecule antagonists of the vitamin D receptor (VDR) signaling pathway (AID 743223; active = well fitted inhibition curve with a large enough effect in the signal ratio in the repeat runs, not every such curve was filed as active; the % refers to the signal ratio)
Summary of the method: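 Antagonist mode: compound added to VDR-bla cells alongside agonist 1alpha,25-dihydroxyvitamin D3 (3 nM final), incubation 16 h at 37C. Read-out is LiveBLAzer FRET fluorescence, 2 h at room temperature.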

[18] = qHTS assay to identify small molecule antagonists of the vitamin D receptor (VDR) signaling pathway - cell viability counter screen (AID 743225); note: nearly all actives have a fitted effect of over 50% in size
Summary of the method: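 Cytotoxicity counter screen read by CellTiter-Glo luminescence (30 min, room temperature) in the same wells as the VDR-bla antagonist readout. HEK 293T VDR-UAS-bla cells had 16 h at 37C with compound and 3 nM (final) 1-alpha,25-dihydroxyvitamin D3, then 2 h with FRET substrate.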

[19] = biological target: Peroxisome proliferator-activated receptor delta (Homo sapiens) (UniProt Q03181); assay: qHTS assay to identify small molecule antagonists of the peroxisome proliferator-activated receptor delta (PPARd) signaling pathway (AID 743215; active = well fitted inhibition curve with a large enough effect in the signal ratio in the repeat runs, not every such curve was filed as active; the % refers to the signal ratio;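 note: cells stimulated with agonist L165041 at 300 nM final during compound exposure; series mostly up to about 62 µM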)
Summary of the method: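 Inhibition of L165041-driven (300 nM final) PPARd signaling is scored in HEK293H UAS-bla cells. Exposure lasts 17 h at 37 C; beta-lactamase activity is then read by FRET substrate fluorescence after 2 h at room temperature.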

Measured: Potency

Nc1nc(N)c(-c2ccccc2)s1
not listed: [16] | [17] | [18] | [19]
inactive: all other assays above

Oc1ccc(C(O)CNCCCCCCNCC(O)c2ccc(O)c(O)c2)cc1O (stereo unspecified)
not listed: [4] | [6] | [18] | [19]
inactive: all other assays above

CCCc1ccccc1
not listed: [4] | [6] | [19]
inactive: all other assays above

Oc1ccc(Sc2ccc(O)cc2)cc1
not listed: [4] | [17]
inactive: all other assays above

O=C(Cl)c1ccc([N+](=O)[O-])cc1
not listed: [4] | [6] | [16] | [17] | [18]
inactive: all other assays above

CC/C(=C\C(=N/O)C(N)=O)C(C)[N+](=O)[O-] (stereo unspecified)
not listed: [2] | [3] | [4] | [6] | [17] | [19]
inactive: all other assays above

CC(CN)CCCN (stereo unspecified)
not listed: [2] | [4] | [6] | [16] | [17] | [19]
inactive: all other assays above

CCCCCOC(=O)COc1cc(N2C(=O)C3=C(CCCC3)C2=O)c(F)cc1Cl
not listed: [2] | [4] | [5] | [6] | [19]
inactive: all other assays above

COc1ccc([C@@H]2Sc3ccccc3N(CCN(C)C)C(=O)[C@@H]2OC(C)=O)cc1
not listed: [3] | [4] | [6] | [18]
inactive: all other assays above

Cc1ccccc1N=Nc1ccc(N=Nc2c(O)ccc3ccccc23)c(C)c1
not listed: [4] | [6] | [8] | [16] | [17] | [19]
inactive: all other assays above

COC(=O)CSc1cc(N=c2sc(=O)n3n2CCCC3)c(F)cc1Cl
not listed: [3] | [5]
inactive: all other assays above

Oc1ccc2c(c1)OCO2
not listed: [2] | [4] | [6] | [17] | [19]
inactive: all other assays above

CC(=O)OC/C=C/c1ccccc1
not listed: [4] | [5] | [18] | [19]
inactive: all other assays above

NC1CCN(c2nc3c(cc2F)c(=O)c(C(=O)O)cn3-c2ccc(F)cc2F)C1 (stereo unspecified)
not listed: [2] | [3] | [4] | [6] | [16] | [17] | [18] | [19]
inactive: all other assays above

CCCC(C)C
not listed: [3] | [4] | [5] | [6] | [18] | [19]
inactive: all other assays above

c1ccc(OCc2ccc(CCCN3CCOCC3)cc2)cc1
not listed: [3] | [4] | [6] | [18]
inactive: all other assays above

CC[C@@H]1C[C@H](N(Cc2cc(C(F)(F)F)cc(C(F)(F)F)c2)C(C)=O)c2cc(C(F)(F)F)ccc2N1C(=O)OC(C)C
not listed: [2] | [3] | [4] | [6] | [18] | [19]
inactive: all other assays above

CC(C(=O)O)c1ccc(-c2ccccc2)c(F)c1 (stereo unspecified)
not listed: [2] | [4] | [6]
inactive: all other assays above

Cc1ccc(C(=O)C(C)CN2CCCCC2)cc1 (stereo unspecified)
not listed: [2] | [19]
inactive: all other assays above
